# Measurements as given in the supplement of paper PMC10849652.
# Of roughly 7,900 targets only a part is listed; those with a hit were picked by preference. About 0.6% of all pairs of compound and target were hits. Unmarked numbers belong to inactive results.
# Key:
# Test in all cases: log2 fold change, soluble protein after heating vs DMSO (PISA); higher = thermal stabilisation; K562 cells, 10 uM, 30 min; active = over 0.2 and 3.5 SD of the protein, either way, in both replicates (recomputed)
# IRAK-1-4 Inhibitor I = compound: C1COCCN1CCN2C3=CC=CC=C3N=C2NC(=O)C4=CC(=CC=C4)[N+](=O)[O-] [IRAK-1-4 Inhibitor I]
# Procedure, shortened: (§1)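 Thermal stability values are relative to control samples and come from duplicates. They are expressed as log2 fold changes. For measurement, K562 cells (2×10^6 cells/mL) received 10 μM compound for 30 min, and aliquots were heated for 3 min over 48°C-58°C, pooled, and extracted at 4°C in PBS with 0.5% NP-40. Soluble protein, the supernatant after 21,000xg for 90 min, was quantified by TMTpro 16plex LC-MS/MS with equalised channel sums.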
# ibrutinib = compound: C=CC(=O)N1CCC[C@@H](n2nc(-c3ccc(Oc4ccccc4)cc3)c3c(N)ncnc32)C1 [ibrutinib]
# Procedure, shortened: as §1
# [1] = compound: CC(=O)c1cnc2ccc(-c3cc(Cl)c(O)c(Cl)c3)nc2c1N[C@H]1CC[C@H](CN(C)C)CC1
# Procedure, shortened: as §1
# ralimetinib = compound: CC(C)(C)Cn1c(N)nc2ccc(-c3[nH]c(C(C)(C)C)nc3-c3ccc(F)cc3)nc21 [ralimetinib]
# Procedure, shortened: as §1
# [2] = compound: CC(C)(O)CC(=O)NCCn1ccc2ncnc(Nc3ccc(Oc4cccc(C(F)(F)F)c4)c(Cl)c3)c21
# Procedure, shortened: as §1
# [3] = compound: CC(C)C1=C2N=C(C=C(N2N=C1)NCC3=CC=CC=C3)NCCCCCCN
# Procedure, shortened: as §1
# [4] = compound: CC(C)C[C@@H](C=O)NC(=O)[C@H](CC(C)C)NC(=O)[C@H](CC(C)C)NC(=O)OCc1ccccc1
# Procedure, shortened: as §1
# pinometostat = compound: CC(C)N(C[C@H]1O[C@@H](n2cnc3c(N)ncnc32)[C@H](O)[C@@H]1O)[C@H]1C[C@@H](CCc2nc3cc(C(C)(C)C)ccc3[nH]2)C1 [pinometostat]
# Procedure, shortened: as §1
# [5] = compound: CC1=C(C(CC(=O)N1)C2=CC=C(C=C2)C(F)(F)F)C(=O)NC3=C(C=C4C(=C3)C=NN4)F
# Procedure, shortened: as §1
# [6] = compound: CC1=C(C2=C(C=C1)C(=O)C3=CC=CC=C3N2CCCN)C
# Procedure, shortened: as §1
# [7] = compound: CC1=C(C=C(C=C1)NC(=O)C2=CC(=CC=C2)C(C)(C)C#N)NC3=CC4=C(C=C3)N=CN(C4=O)C
# Procedure, shortened: as §1
# [8] = compound: CC1=C(C=C(C=C1)NC(=O)C2=CC(=CC=C2)N(C)C)NC(=O)C3=CC=C(C=C3)O
# Procedure, shortened: as §1
# [9] = compound: CC1=CC=C(C=C1)SC2=C3C=C(SC3=CN=C2)C(=O)N
# Procedure, shortened: as §1
# [10] = compound: CC1=NC(=CC=C1)C2=C(N=C(N2)C(C)(C)C)C3=CC4=NC=CN=C4C=C3
# Procedure, shortened: as §1
# Nexturastat A = compound: CCCCN(Cc1ccc(C(=O)NO)cc1)C(=O)Nc1ccccc1 [Nexturastat A]
# Procedure, shortened: as §1
# vemurafenib = compound: CCCS(=O)(=O)Nc1ccc(F)c(C(=O)c2c[nH]c3ncc(-c4ccc(Cl)cc4)cc23)c1F [vemurafenib]
# Procedure, shortened: as §1
# [11] = compound: CCCS(=O)(=O)Nc1ccc(F)c(C(=O)c2c[nH]c3ncc(Cl)cc23)c1F
# Procedure, shortened: as §1
# [12] = compound: CCCc1cc(C)[nH]c(=O)c1CNC(=O)c1cc(-c2ccnc(N3CCN(C)CC3)c2)cc2c1cnn2C(C)C
# Procedure, shortened: as §1
# givinostat = compound: CCN(CC)Cc1ccc2cc(COC(=O)Nc3ccc(C(=O)NO)cc3)ccc2c1 [givinostat]
# Procedure, shortened: as §1
# barasertib = compound: CCN(CCCOc1ccc2c(Nc3cc(CC(=O)Nc4cccc(F)c4)[nH]n3)ncnc2c1)CCOP(=O)(O)O [barasertib]
# Procedure, shortened: as §1
# Sequence of UniProt Q03013 (Q03013 whole entry, looked up): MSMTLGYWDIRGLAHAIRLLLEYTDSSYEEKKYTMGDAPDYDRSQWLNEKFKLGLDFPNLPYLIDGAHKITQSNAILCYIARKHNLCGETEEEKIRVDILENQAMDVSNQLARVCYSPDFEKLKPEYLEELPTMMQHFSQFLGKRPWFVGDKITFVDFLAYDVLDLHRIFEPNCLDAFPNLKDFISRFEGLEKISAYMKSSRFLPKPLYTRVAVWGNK
# Sequence of UniProt Q92947 (Q92947 whole entry, looked up): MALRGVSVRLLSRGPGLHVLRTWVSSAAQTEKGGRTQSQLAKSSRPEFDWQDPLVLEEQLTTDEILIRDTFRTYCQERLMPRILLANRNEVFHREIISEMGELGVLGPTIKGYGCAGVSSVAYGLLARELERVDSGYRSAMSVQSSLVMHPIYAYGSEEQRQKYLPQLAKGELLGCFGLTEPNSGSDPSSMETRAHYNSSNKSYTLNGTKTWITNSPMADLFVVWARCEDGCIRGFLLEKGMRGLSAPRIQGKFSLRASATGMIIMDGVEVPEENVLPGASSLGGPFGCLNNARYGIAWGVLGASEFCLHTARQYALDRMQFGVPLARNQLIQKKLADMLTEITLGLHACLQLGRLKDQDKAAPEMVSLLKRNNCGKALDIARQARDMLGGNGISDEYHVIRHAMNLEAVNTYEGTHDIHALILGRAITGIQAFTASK
# Sequence of UniProt P07686 (P07686 whole entry, looked up): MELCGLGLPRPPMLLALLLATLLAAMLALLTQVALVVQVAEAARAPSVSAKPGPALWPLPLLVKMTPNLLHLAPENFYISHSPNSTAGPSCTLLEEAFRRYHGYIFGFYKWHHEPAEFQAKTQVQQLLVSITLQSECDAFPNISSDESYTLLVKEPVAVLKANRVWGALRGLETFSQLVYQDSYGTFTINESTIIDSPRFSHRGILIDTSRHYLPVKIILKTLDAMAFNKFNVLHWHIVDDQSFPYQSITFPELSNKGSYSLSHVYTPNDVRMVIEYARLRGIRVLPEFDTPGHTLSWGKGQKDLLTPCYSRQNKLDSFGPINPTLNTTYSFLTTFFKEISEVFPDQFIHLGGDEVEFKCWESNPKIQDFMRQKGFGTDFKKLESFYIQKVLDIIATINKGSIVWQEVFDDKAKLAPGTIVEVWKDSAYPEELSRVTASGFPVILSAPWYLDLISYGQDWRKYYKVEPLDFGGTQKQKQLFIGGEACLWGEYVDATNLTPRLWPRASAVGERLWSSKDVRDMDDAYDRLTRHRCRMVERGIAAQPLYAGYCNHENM
# Sequence of UniProt P02008 (P02008 whole entry, looked up): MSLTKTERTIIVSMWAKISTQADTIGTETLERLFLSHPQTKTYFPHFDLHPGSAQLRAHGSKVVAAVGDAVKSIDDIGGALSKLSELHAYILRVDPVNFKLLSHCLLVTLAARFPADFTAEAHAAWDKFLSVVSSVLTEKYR
# Sequence of UniProt O15228 (O15228 whole entry, looked up): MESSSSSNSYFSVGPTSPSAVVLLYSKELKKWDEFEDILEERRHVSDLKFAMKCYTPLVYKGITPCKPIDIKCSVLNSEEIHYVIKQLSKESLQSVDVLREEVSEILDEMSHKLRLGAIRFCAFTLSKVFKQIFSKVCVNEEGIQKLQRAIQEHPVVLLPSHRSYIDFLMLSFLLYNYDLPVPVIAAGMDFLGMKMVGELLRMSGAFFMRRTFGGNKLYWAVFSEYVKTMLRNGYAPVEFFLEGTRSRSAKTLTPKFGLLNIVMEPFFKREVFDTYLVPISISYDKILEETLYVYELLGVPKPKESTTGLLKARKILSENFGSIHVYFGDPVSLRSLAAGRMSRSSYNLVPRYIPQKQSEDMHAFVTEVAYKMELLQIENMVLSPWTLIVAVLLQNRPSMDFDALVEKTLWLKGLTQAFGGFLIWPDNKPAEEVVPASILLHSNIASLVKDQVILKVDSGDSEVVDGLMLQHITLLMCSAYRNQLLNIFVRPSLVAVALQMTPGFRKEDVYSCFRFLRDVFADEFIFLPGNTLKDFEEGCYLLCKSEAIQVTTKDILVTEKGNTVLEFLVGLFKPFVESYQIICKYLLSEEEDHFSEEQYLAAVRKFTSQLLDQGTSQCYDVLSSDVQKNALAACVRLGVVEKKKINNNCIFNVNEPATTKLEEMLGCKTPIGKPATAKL
# Sequence of UniProt O95363 (O95363 whole entry, looked up): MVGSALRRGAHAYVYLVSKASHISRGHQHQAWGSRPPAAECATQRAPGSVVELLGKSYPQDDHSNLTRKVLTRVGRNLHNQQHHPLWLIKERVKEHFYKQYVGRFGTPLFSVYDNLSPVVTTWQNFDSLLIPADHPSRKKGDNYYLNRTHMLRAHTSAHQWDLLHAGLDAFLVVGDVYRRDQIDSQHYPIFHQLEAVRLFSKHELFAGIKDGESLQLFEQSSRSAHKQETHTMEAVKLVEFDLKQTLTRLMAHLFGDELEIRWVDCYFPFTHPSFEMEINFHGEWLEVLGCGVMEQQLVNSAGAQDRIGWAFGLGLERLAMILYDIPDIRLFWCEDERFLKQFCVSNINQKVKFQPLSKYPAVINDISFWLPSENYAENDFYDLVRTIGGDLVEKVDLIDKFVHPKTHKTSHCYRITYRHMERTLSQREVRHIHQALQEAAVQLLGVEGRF
# Sequence of UniProt Q7Z4V5 (Q7Z4V5 whole entry, looked up): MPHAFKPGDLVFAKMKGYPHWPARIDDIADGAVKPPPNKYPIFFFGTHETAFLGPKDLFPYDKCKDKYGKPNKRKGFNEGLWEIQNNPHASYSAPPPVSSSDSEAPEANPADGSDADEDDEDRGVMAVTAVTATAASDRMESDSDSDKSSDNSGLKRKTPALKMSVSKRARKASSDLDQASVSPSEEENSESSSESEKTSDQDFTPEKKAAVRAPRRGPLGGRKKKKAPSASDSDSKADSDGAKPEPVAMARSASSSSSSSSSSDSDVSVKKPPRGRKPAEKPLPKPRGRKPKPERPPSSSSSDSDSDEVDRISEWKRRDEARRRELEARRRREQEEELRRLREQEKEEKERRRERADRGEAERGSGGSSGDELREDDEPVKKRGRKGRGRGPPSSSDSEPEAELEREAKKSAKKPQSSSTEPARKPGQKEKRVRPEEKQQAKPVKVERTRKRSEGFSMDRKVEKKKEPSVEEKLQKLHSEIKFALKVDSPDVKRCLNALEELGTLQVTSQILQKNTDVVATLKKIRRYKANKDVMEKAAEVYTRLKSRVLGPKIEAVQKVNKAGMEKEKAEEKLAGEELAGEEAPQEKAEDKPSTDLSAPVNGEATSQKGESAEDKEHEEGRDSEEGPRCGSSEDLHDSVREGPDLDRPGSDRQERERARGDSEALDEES
# Sequence of UniProt O15347 (O15347 whole entry, looked up): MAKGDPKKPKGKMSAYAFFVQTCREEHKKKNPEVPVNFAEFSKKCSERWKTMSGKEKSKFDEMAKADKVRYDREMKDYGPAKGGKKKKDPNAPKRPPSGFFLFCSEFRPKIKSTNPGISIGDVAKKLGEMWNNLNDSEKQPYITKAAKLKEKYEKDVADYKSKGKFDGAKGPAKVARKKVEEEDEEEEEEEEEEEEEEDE
Target,log2 fold change (IRAK-1-4 Inhibitor I),log2 fold change (ibrutinib),log2 fold change [1],log2 fold change (ralimetinib),log2 fold change [2],log2 fold change [3],log2 fold change [4],log2 fold change (pinometostat),log2 fold change [5],log2 fold change [6],log2 fold change [7],log2 fold change [8],log2 fold change [9],log2 fold change [10],log2 fold change (Nexturastat A),log2 fold change (vemurafenib),log2 fold change [11],log2 fold change [12],log2 fold change (givinostat),log2 fold change (barasertib)
HDGFL2 (UniProt Q7Z4V5),0.01,-0.039,0.011,-0.019,0.041,-0.017,-0.022,-0.051,0.029,-0.709 (active),-0.281 (active),0,-0.006,0.049,0.063,-0.022,0.007,-0.078,0.049,0.037
GNPAT (UniProt O15228),0.026,-0.007,-0.017,0.02,-0.053,-0.018,-0.014,-0.018,0.004,0.024,-0.03,-0.046,0.007,0,-0.039,0.023,0.045,0.03,0.022,0.044
HEXB (UniProt P07686),0.06,0.004,0.003,-0.068,-0.004,-0.14,0.003,-0.025,-0.015,-0.03,0,0.029,0.028,0.022,-0.078,-0.003,-0.001,-0.019,-0.016,-0.015
HMGB3 (UniProt O15347),0.071,0.038,0.083,0.163,-0.007,0.068,0.001,-0.019,-0.003,0.016,-0.012,0,0.006,0.011,-0.014,-0.083,0.011,0.202,-0.016,-0.008
FARS2 (UniProt O95363),0,-0.038,-0.05,-0.004,-0.028,-0.182,-0.001,0.002,-0.003,-0.018,0.012,-0.015,-0.032,0.078,0.044,0.032,0.01,-0.087,-0.019,0.035
GSTM4 (UniProt Q03013),0.091,-0.028,-0.083,-0.035,-0.103,0.029,-0.008,-0.05,-0.036,0.115,0.106,0.128,-0.041,0.015,-0.117,0.126,-0.058,-0.105,0.001,-0.164
HBZ (UniProt P02008),0.025,-0.001,-0.005,-0.052,-0.042,0.102,-0.019,-0.017,0.004,0.088,0.01,-0.074,0.025,0.042,-0.013,-0.028,-0.006,-0.008,-0.052,0.044
GCDH (UniProt Q92947),0.018,0.025,-0.092,0.007,-0.09,0.05,0.003,-0.053,-0.012,0.055,-0.017,-0.004,0.014,0.009,-0.007,0,0.002,0.009,0.004,0.005
